# Laboratory results taken from PubChem BioAssay (NCI).
# The panel holds about 83,000 compounds, 20% with a hit somewhere; the sample as a whole holds those more often.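 Cells were grown in 96-well plates and exposed to the test compound at a single concentration for 48 hours; results are reported as percent growth, with values below 10 considered active.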 A number with no mark means an inactive call. Activity calls are given as the source filed them.
# Tests used:
# Experiment in all cases: NCI-60 one-dose screen, 48 h (100 = growth as untreated, 0 = no growth, -100 = all killed)
# Conditions in all cases: 10 µM unless noted
# NCI-H23 lung = system: NCI-H23 lung
# NCI-H226 lung = system: NCI-H226 lung
# NCI-H322M lung = system: NCI-H322M lung
# HOP-62 NSCLC = system: HOP-62 NSCLC
# NCI-H460 lung = system: NCI-H460 lung
# HOP-92 NSCLC = system: HOP-92 NSCLC
# NCI-H522 lung = system: NCI-H522 lung
# A549/ATCC NSCLC = system: A549/ATCC NSCLC
# 786-0 renal = system: 786-0 renal
# COLO 205 colon = system: COLO 205 colon
# DU-145 prostate = system: DU-145 prostate
# K-562 leukemia = system: K-562 leukemia
# MALME-3M melanoma = system: MALME-3M melanoma
# MDA-MB-231 breast = system: MDA-MB-231 breast
# RXF 393 renal = system: RXF 393 renal
# SF-268 CNS = system: SF-268 CNS
# SF-295 CNS = system: SF-295 CNS
# SF-539 CNS = system: SF-539 CNS
# UACC-257 melanoma = system: UACC-257 melanoma
# M14 melanoma = system: M14 melanoma
Structure (SMILES),growth (NCI-H23 lung),growth (NCI-H226 lung),growth (NCI-H322M lung),growth (HOP-62 NSCLC),growth (NCI-H460 lung),growth (HOP-92 NSCLC),growth (NCI-H522 lung),growth (A549/ATCC NSCLC),growth (786-0 renal),growth (COLO 205 colon),growth (DU-145 prostate),growth (K-562 leukemia),growth (MALME-3M melanoma),growth (MDA-MB-231 breast),growth (RXF 393 renal),growth (SF-268 CNS),growth (SF-295 CNS),growth (SF-539 CNS),growth (UACC-257 melanoma),growth (M14 melanoma)
CC1(C)CC[C@]2(C(=O)NCCNCCN)CC[C@]3(C)C(=CC[C@@H]4[C@@]5(C)CCC(=O)C(C)(C)[C@@H]5CC[C@]43C)[C@@H]2C1,93.3%,78.1%,81.1%,70.4%,-55.8% (active),39.7%,27.2%,32.6%,78.3%,-66.6% (active),32.5%,-47.9% (active),-65% (active),6.83% (active),50.1%,72.7%,96.7%,76.5%,92.8%,-63.4% (active)
COc1ccc(/C=C(\C#N)c2cc3ccccc3n2S(C)(=O)=O)cc1,89.8%,89.7%,99.6%,91.5%,105%,86.5%,73.5%,104%,99.9%,111%,98.2%,30.8%,66.5%,85.4%,78.1%,88%,71.6%,79.1%,90.2%,56.1%
C/C(Cc1ccc(Cl)cc1)=C(/c1ccc(Cl)cc1)c1ccc(OCCN2CCCC2)cc1,78.7%,96.4%,93.4%,91.7%,35.9%,60.8%,73.7%,69.8%,86%,61.6%,87%,15.2%,77.7%,89.2%,86.3%,92.4%,92.9%,89.7%,79.7%,78.2%
COc1cc(-c2cc3ncccc3c3nc(OCCN(C)C)c4cccnc4c23)cc(OC)c1OC,13.4%,-5.43% (active),17.9%,-45.6% (active),-50.8% (active),-8.69% (active),7.46% (active),-37.7% (active),-88.5% (active),3.65% (active),1.52% (active),7.73% (active),8.86% (active),20.2%,-72.1% (active),23.1%,9.6% (active),17.9%,15.1%,23%
Fc1ccc2c(c1)c(-c1nc(-c3c[nH]c4ncccc34)cs1)cn2CCCN1CCCCC1,84.9%,80%,80.6%,65.3%,13%,45.4%,94.3%,65.7%,61.9%,-73.1% (active),66.7%,-58.8% (active),49.8%,55.3%,69.4%,66.6%,93.2%,61.4%,100%,-81% (active)
O=C(NCN1C(=O)c2cccc3cccc(c23)C1=O)N1CCC(Cc2ccccc2)CC1,93.9%,96.7%,105%,94%,103%,70%,77.9%,89.8%,102%,97.5%,106%,90.2%,96.6%,98.2%,107%,100%,96.8%,102%,103%,92.5%
N=C(N)N=Nc1ccc(O)cc1,68% [100 µM],73.5% [100 µM],80.2% [100 µM],76.9% [100 µM],84.1% [100 µM],84% [100 µM],37.7% [100 µM],93.3% [100 µM],28.9% [100 µM],57.2% [100 µM],80.4% [100 µM],17% [100 µM],85.2% [100 µM],103% [100 µM],20.8% [100 µM],77.5% [100 µM],8.54% [100 µM] (active),15.2% [100 µM],95.6% [100 µM],81.6% [100 µM]
OCC(CO)(CCl)CCl,93.2%,101%,112%,99%,106%,86.4%,91.1%,76.7%,100%,105%,105%,106%,101%,94.8%,113%,98%,107%,102%,69.6%,89.4%
O=C1CCCC=CC[C@H]2C=C(Cl)C(=O)C2=CC[C@H](CCCCC(F)(F)F)OC(=O)CCCC=CC[C@H]2C=C(Cl)C(=O)C2=CC[C@H](CCCCC(F)(F)F)OC(=O)CCCC=CC[C@H]2C=C(Cl)C(=O)C2=CC[C@H](CCCCC(F)(F)F)O1,65.2% [6.25 µM],113% [6.25 µM],99.1% [6.25 µM],85.9% [6.25 µM],89.6% [6.25 µM],126% [6.25 µM],34.4% [6.25 µM],93.7% [6.25 µM],108% [6.25 µM],80% [6.25 µM],62.4% [6.25 µM],32.1% [6.25 µM],106% [6.25 µM],51.5% [6.25 µM],86% [6.25 µM],82.8% [6.25 µM],107% [6.25 µM],93% [6.25 µM],79.3% [6.25 µM],59.5% [6.25 µM]
N#C/C(=C\c1ccc(-c2ccccc2)o1)c1nc(-c2ccco2)cs1,82.7%,81.3%,84.6%,98.6%,85%,87.4%,93.8%,101%,106%,104%,107%,93.2%,94.8%,86.3%,105%,101%,97.6%,94.9%,103%,93.8%
CCSc1sc(-c2ccc(C)cc2)nc1[P+](c1ccccc1)(c1ccccc1)c1ccccc1,-13.9% (active),-4.39% (active),-16.7% (active),-10.3% (active),-40.5% (active),-38.3% (active),-10.4% (active),3.64% (active),5.86% (active),-26% (active),4.57% (active),0.0447% (active),-28.4% (active),-24.8% (active),-37% (active),7.81% (active),-11.3% (active),9.93% (active),-3.94% (active),-8.96% (active)
Cc1csc(Nc2nc(-c3ccc(Cl)cc3)nc(C(Cl)(Cl)Cl)n2)n1,95.3%,110%,-3.18% (active),76.4%,56.6%,83.3%,92.8%,34.6%,89.5%,52.6%,12.6%,87.2%,99.9%,79.9%,87.1%,90.5%,60.8%,87.2%,98.7%,95.9%
O=C1c2ccccc2NC(c2cn(-c3ccccc3)nc2-c2cccs2)N1Cc1ccccc1 (stereo not given),74%,96.3%,85.3%,86.9%,94.5%,74.1%,72.3%,82.8%,73.6%,93.5%,97.6%,70.7%,109%,77.4%,94.5%,78.9%,80%,88.5%,103%,80%
COc1ccc(NC(=O)c2ccoc2COc2ccccc2)cc1,95.7%,98.8%,101%,100%,106%,88.8%,90.2%,102%,96.9%,110%,106%,55%,99.7%,95.7%,93.9%,97.5%,98.3%,96%,99.7%,92.1%
NC1=NN(c2ccccc2)C(=O)/C1=C/c1ccc(Cl)cc1,98%,99.2%,97.8%,95.3%,99.1%,91.6%,90.6%,98.5%,94.4%,95.7%,107%,102%,92.4%,-99% (active),107%,102%,113%,111%,97.3%,97.2%
